These results are taken from paper PMC7862700, “An all-to-all approach to the identification of sequence-specific readers for epigenetic DNA modifications on cytosine”.

Common to all, as to test: DAPPL (digital affinity profiling via proximity ligation, sequencing); 10 mM Tris-HCl pH 7.5, 50 mM NaCl, 1 mM DTT, 4% glycerol, room temperature, 30 min; GST-TFs on glutathione beads, 16-mer random dsDNA library, 0.1% formaldehyde crosslink after washing; high values mean tight binding
What all share (settings): protein: recombinant; tags: N-terminal GST; dsDNA, one strand shown

The target of one test is T1, ELK1 (Homo sapiens, UniProt P19419 1-428).
T1 sequence: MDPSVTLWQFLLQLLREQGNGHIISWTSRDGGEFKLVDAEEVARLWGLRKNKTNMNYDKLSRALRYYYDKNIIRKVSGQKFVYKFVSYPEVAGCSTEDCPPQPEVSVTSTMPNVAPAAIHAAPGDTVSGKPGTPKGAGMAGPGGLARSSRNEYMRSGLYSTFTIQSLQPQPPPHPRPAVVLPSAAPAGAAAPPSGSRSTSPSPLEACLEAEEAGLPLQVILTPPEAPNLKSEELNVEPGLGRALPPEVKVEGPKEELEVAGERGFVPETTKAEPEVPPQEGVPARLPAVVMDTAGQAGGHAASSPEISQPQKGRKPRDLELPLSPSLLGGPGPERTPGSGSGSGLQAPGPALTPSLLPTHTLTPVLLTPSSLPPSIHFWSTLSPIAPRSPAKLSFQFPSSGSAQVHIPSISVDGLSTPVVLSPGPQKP
Put shortly: (§1)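 Beads coated with glutathione captured GST-fused human transcription factors that had been expressed in yeast, and the factors were then given DNA barcodes and pooled with a tag-only sample. The pools were incubated with 200 nmole of a random double-stranded 16-mer DNA library in Tris/NaCl/DTT/glycerol buffer for 30 min at room temperature, washed, crosslinked with 0.1% formaldehyde and proximity-ligated with BsaI/T4 ligase at 37 °C for 1 h. PCR amplification and Illumina NextSeq500 sequencing came last. Binding signal is each hexamer's read frequency for a factor divided by its frequency for the tag-only sample.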

The target in the next test is T2, GABPA (Homo sapiens, UniProt Q06546 1-454).
T2 sequence: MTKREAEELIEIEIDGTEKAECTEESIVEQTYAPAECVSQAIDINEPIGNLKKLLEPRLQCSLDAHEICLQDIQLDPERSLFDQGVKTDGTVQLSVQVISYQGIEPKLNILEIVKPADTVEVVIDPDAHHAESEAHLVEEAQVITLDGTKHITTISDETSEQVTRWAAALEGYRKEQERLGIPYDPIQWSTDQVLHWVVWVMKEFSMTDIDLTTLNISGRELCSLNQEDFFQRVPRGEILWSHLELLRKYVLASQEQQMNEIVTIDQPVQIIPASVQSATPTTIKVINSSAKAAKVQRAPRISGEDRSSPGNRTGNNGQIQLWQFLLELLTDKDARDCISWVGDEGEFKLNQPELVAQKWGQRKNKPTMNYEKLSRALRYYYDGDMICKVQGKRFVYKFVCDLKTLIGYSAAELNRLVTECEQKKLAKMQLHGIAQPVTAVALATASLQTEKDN
Put shortly:
as §1

For another test, the target named is T3, ERG (Homo sapiens, UniProt P11308 1-479).
T3 sequence: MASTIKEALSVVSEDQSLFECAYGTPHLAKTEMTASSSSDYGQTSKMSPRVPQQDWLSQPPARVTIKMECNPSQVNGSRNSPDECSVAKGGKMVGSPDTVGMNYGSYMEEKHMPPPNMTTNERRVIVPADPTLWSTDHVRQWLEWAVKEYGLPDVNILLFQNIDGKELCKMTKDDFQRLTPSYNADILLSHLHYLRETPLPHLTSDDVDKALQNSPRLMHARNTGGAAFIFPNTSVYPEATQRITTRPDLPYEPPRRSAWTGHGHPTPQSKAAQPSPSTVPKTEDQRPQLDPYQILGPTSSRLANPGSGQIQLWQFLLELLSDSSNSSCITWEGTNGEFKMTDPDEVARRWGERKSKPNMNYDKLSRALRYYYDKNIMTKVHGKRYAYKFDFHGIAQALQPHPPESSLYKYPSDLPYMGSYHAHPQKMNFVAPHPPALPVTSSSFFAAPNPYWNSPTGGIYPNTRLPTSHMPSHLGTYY
Put shortly:
as §1

The next test addresses ELF1 (Homo sapiens, UniProt P32519 1-619). Put shortly:
as §1

A further test addresses T4, EHF (Homo sapiens, UniProt Q9NZC4 1-300).
T4 sequence: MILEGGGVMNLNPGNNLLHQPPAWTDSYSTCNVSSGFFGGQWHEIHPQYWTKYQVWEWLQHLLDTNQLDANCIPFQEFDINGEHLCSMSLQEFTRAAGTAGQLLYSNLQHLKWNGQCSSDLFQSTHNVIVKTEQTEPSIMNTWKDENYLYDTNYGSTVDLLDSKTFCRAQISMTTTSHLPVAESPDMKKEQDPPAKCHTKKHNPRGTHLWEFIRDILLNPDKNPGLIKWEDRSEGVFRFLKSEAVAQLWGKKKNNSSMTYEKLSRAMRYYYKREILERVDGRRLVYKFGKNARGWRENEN
Put shortly:
as §1

The next test has as its target SPI1 (Homo sapiens, UniProt P17947 1-270). Put shortly:
as §1

The next test has as its target SPIB (Homo sapiens, UniProt Q01892 1-262). The gist of the method: as §1
The target of the next test is ETV5 (Homo sapiens, UniProt P41161 1-510). The gist of the method: as §1
Chain of ETV5 (P41161 whole entry): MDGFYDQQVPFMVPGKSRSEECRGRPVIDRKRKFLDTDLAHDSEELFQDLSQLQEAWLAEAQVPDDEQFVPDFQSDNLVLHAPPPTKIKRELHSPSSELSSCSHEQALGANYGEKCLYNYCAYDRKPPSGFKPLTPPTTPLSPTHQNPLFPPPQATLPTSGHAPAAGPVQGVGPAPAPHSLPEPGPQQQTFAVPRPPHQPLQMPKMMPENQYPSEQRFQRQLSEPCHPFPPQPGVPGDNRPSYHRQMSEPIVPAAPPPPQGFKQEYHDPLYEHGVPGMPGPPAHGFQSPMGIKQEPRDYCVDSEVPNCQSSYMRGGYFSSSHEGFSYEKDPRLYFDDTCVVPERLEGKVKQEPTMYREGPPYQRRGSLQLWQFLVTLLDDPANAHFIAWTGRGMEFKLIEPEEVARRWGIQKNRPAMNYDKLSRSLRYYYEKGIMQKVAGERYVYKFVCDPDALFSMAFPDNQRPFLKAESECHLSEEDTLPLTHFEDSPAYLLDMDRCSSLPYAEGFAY
The target of another test is ELF4 (Homo sapiens, UniProt Q99607 1-663). Put shortly:
as §1

In a further test the target is T5, ELK4 (Homo sapiens, UniProt P28324-2 1-405).
T5 sequence: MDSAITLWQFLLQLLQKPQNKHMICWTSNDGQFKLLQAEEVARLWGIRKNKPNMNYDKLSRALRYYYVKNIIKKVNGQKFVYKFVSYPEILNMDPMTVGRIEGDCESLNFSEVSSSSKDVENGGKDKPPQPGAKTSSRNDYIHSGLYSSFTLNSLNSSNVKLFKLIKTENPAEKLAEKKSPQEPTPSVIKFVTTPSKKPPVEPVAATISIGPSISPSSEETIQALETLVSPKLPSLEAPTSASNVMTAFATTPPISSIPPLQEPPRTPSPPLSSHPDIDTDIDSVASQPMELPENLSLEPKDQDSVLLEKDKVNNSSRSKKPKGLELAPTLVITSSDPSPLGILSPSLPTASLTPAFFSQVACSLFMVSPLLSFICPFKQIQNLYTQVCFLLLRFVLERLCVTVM
The gist of the method:
as §1

For the next test, the target named is T6, ETV2 (Homo sapiens, UniProt O00321 1-342).
T6 sequence: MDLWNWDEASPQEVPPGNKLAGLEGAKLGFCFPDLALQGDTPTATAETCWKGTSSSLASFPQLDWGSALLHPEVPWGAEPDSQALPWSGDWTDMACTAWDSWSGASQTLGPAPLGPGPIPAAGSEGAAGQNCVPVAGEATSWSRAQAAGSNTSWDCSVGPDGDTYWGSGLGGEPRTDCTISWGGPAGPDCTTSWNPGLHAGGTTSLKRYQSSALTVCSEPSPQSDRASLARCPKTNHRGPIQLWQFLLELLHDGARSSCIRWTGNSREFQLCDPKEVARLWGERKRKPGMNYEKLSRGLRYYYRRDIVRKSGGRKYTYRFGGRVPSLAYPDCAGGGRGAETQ
The gist of the method:
as §1

A further test has as its target ETV1 (Homo sapiens, UniProt P50549 1-477). Put shortly:
as §1

The next test has as its target T7, ETV3L (Homo sapiens, UniProt Q6ZN32 1-361).
T7 sequence: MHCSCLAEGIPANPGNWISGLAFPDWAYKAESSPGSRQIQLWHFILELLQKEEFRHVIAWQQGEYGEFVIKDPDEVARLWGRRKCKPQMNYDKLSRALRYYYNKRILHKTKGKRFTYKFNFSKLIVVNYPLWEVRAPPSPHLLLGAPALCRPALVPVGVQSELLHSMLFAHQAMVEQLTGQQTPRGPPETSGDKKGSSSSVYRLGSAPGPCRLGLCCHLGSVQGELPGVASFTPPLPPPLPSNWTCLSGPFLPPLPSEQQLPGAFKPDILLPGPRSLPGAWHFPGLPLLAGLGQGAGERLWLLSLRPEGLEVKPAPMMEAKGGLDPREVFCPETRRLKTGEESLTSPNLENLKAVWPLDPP
The gist of the method:
as §1

The target of another test is T8, ETS2 (Homo sapiens, UniProt P15036 1-469).
T8 sequence: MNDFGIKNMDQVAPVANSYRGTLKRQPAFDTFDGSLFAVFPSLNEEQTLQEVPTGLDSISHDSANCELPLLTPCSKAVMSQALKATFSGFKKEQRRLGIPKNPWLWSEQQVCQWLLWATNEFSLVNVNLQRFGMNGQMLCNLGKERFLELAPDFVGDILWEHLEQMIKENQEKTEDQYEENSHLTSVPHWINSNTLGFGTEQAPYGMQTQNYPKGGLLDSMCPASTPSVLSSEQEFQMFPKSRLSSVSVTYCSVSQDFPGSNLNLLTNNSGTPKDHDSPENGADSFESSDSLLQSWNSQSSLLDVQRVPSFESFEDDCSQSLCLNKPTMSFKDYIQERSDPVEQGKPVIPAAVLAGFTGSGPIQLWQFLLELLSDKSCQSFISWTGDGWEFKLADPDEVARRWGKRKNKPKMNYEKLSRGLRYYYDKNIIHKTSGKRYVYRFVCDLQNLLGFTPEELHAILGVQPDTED
The gist of the method:
as §1

Another test concerns the target T9, SPDEF (Homo sapiens, UniProt O95238 1-335).
T9 sequence: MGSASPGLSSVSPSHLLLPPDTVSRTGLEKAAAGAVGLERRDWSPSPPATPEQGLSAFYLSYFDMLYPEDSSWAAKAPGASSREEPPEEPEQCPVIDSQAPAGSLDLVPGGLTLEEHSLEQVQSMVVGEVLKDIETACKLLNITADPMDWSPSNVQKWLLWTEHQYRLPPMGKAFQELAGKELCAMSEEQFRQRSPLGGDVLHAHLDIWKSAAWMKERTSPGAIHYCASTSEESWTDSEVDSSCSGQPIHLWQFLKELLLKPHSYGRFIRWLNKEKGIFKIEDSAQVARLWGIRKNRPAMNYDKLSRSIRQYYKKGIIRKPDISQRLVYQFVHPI
Put shortly: as §1

For another test, the target named is T10, ETV7 (Homo sapiens, UniProt Q9Y603 1-341).
T10 sequence: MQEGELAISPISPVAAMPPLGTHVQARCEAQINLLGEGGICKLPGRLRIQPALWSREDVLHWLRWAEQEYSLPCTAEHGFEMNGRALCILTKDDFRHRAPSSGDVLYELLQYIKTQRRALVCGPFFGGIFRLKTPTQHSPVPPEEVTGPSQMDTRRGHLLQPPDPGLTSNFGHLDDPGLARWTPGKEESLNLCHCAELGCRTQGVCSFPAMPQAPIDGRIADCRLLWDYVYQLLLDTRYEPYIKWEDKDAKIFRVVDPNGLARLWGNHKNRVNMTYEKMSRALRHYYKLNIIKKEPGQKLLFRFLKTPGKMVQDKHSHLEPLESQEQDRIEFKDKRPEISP
Put shortly:
as §1

A further test addresses T11, ETV3 (Homo sapiens, UniProt P41162-2 1-143).
T11 sequence: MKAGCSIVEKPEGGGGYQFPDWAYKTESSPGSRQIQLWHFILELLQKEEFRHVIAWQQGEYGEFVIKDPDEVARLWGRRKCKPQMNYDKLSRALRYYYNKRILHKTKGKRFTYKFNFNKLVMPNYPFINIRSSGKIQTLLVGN
The gist of the method: as §1

Another test addresses ETV6 (Homo sapiens, UniProt P41212 1-452). Put shortly:
as §1

Chain of SPIB (Q01892 whole entry): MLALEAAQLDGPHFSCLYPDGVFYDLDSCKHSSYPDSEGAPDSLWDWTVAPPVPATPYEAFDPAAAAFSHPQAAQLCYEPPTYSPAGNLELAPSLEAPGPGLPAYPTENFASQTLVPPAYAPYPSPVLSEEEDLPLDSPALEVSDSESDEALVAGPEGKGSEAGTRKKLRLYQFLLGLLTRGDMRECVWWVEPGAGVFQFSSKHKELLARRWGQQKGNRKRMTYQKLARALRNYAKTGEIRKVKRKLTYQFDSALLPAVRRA
Chain of ELF4 (Q99607 whole entry): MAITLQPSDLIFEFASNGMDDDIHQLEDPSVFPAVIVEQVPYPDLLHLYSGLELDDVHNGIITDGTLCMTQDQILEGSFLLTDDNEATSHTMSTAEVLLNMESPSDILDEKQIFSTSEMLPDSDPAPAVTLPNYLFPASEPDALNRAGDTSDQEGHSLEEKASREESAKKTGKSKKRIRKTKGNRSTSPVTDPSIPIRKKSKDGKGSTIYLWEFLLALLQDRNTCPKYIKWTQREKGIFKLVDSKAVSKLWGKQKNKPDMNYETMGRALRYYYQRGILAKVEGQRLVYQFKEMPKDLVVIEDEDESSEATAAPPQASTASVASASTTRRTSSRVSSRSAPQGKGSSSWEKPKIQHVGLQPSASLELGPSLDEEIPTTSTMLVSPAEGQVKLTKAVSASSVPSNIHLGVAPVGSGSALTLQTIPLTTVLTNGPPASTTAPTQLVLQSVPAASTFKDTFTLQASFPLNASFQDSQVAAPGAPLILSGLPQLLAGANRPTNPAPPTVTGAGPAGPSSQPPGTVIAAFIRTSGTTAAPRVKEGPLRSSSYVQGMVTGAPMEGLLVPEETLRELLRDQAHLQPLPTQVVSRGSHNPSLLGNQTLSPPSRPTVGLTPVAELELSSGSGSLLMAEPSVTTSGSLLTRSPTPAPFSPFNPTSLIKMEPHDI
Chain of ETV6 (P41212 whole entry): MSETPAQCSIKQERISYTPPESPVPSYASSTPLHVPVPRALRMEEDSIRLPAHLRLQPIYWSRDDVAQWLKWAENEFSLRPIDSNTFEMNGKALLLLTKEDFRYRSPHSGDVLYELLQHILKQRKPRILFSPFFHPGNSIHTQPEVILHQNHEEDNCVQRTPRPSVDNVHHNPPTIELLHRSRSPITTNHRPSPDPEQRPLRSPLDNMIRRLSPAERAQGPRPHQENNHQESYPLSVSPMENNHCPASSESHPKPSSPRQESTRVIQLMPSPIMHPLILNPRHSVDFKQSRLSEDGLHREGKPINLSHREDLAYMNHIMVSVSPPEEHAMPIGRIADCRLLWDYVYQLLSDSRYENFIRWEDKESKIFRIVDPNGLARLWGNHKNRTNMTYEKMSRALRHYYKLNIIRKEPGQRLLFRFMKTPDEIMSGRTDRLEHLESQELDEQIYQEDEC
Chain of ELF1 (P32519 whole entry): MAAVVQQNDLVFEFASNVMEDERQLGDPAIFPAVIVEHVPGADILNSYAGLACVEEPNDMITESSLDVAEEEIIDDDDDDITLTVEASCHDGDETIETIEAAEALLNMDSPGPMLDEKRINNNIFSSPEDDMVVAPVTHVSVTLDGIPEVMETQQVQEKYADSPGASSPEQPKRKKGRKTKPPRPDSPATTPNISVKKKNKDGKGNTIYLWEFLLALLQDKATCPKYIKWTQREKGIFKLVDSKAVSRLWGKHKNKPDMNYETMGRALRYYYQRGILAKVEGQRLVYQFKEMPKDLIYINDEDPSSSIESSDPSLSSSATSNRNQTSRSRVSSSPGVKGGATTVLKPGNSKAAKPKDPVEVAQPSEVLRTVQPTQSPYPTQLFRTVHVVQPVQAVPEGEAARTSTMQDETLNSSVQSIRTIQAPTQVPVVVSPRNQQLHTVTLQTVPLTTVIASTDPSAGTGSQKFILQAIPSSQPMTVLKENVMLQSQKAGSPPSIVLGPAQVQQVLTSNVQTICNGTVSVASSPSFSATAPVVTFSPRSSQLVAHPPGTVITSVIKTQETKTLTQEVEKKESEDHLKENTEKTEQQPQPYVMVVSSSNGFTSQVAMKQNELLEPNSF
Chain of ETV1 (P50549 whole entry): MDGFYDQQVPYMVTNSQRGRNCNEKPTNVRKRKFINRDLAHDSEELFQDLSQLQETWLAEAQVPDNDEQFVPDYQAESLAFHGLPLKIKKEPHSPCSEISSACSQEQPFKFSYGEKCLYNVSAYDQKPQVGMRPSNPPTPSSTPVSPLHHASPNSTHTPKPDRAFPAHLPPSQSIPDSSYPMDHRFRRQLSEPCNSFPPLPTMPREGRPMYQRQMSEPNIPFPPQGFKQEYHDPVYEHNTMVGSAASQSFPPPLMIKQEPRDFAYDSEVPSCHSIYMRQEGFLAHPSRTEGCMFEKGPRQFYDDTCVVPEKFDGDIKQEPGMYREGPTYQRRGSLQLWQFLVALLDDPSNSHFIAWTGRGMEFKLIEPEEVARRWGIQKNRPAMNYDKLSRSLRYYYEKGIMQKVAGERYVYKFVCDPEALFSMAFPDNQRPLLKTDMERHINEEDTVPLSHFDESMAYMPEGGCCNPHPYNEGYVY

On to CTGGGC, for which the binding signal with ELK1 is 1.08 fold enrichment (6-mer frequency, TF over GST control); with GABPA it was 1.09 fold enrichment (6-mer frequency, TF over GST control); with ERG, 1.04 fold enrichment (6-mer frequency, TF over GST control); in the test with ELF1, 1.24 fold enrichment (6-mer frequency, TF over GST control); with EHF, 1.01 fold enrichment (6-mer frequency, TF over GST control); with SPI1, 1.05 fold enrichment (6-mer frequency, TF over GST control). Further, the binding signal is 1.03 fold enrichment (6-mer frequency, TF over GST control) with SPIB; 1.04 fold enrichment (6-mer frequency, TF over GST control) with ETV5; 1.07 fold enrichment (6-mer frequency, TF over GST control) with ELF4; 1.11 fold enrichment (6-mer frequency, TF over GST control) with ELK4; 1.13 fold enrichment (6-mer frequency, TF over GST control) with ETV2; 1 fold enrichment (6-mer frequency, TF over GST control) with ETV1. Besides, the binding signal with ETV3L is 1.12 fold enrichment (6-mer frequency, TF over GST control); with ETS2 it was 1.03 fold enrichment (6-mer frequency, TF over GST control); with SPDEF it was 1 fold enrichment (6-mer frequency, TF over GST control); with ETV7, 1.24 fold enrichment (6-mer frequency, TF over GST control); with ETV3, 1.03 fold enrichment (6-mer frequency, TF over GST control); with ETV6 it was 1.03 fold enrichment (6-mer frequency, TF over GST control).
